The text below walks through data of PMC7862700, “An all-to-all approach to the identification of sequence-specific readers for epigenetic DNA modifications on cytosine”.

Holding throughout (experiment): DAPPL (digital affinity profiling via proximity ligation, sequencing); 10 mM Tris-HCl pH 7.5, 50 mM NaCl, 1 mM DTT, 4% glycerol, room temperature, 30 min; GST-TFs on glutathione beads, 16-mer random dsDNA library, 0.1% formaldehyde crosslink after washing; high values mean tight binding
One test has as its target T1, FEV (Homo sapiens, UniProt Q99581 1-238).
T1 sequence: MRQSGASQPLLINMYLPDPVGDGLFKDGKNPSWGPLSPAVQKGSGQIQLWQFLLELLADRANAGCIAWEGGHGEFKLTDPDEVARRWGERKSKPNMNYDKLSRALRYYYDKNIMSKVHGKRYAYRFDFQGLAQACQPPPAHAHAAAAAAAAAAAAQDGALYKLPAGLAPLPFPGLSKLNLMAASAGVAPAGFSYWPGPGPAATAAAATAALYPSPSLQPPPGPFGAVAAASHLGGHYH
Particulars: protein: recombinant; tags: N-terminal GST; dsDNA, one strand shown. Summed up: (§1)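 Pools were built from human transcription factors expressed in yeast as GST fusions, captured on glutathione beads and DNA-barcoded, along with a tag-only sample. Incubation with 200 nmole of a 16-mer random double-stranded DNA library lasted 30 min at room temperature in Tris/NaCl/DTT/glycerol buffer, and was followed by washing, 0.1% formaldehyde crosslinking, proximity ligation, PCR amplification and Illumina NextSeq500 sequencing. Binding signal is the quotient of each hexamer's read frequency for a factor and its frequency for the tag-only sample.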

The target of another test is ETV5 (Homo sapiens, UniProt P41161 1-510). Conditions: protein: recombinant; tags: N-terminal GST; dsDNA, one strand shown. Summed up:
as §1

A further test deals with HSF1 (Homo sapiens, UniProt Q00613 1-529). Particulars: protein: recombinant; tags: N-terminal GST; chain copies: 3; dsDNA, one strand shown. Summed up: as §1
Chain of HSF1 (Q00613 whole entry): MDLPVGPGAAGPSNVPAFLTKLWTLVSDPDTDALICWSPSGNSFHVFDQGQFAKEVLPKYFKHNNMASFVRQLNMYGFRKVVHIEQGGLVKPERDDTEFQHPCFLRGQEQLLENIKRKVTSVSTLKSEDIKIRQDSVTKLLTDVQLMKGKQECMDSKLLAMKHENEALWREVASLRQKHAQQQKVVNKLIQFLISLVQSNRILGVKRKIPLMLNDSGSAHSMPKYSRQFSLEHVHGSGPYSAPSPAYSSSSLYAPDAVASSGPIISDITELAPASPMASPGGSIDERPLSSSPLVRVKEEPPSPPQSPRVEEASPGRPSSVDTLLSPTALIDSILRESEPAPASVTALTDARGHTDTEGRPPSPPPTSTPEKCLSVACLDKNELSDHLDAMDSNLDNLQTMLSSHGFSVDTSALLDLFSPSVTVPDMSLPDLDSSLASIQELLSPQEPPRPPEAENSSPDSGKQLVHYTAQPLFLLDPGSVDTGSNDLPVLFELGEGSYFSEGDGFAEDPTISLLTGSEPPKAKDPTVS
For a further test, the target named is T2, SPIC (Homo sapiens, UniProt Q8N5J4 1-248).
T2 sequence: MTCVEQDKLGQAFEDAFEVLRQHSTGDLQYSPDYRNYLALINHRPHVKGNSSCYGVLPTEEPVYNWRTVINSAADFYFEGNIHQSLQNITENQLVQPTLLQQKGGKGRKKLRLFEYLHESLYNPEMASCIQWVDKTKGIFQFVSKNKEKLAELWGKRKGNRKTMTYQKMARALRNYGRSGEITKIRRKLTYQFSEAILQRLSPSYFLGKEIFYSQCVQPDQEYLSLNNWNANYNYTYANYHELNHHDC
Conditions: protein: recombinant; tags: N-terminal GST; dsDNA, one strand shown. A digest of the protocol:
as §1

Another test deals with ELF4 (Homo sapiens, UniProt Q99607 1-663). Particulars: protein: recombinant; tags: N-terminal GST; dsDNA, one strand shown. Summed up:
as §1

A further test addresses T3, ELK4 (Homo sapiens, UniProt P28324-2 1-405).
T3 sequence: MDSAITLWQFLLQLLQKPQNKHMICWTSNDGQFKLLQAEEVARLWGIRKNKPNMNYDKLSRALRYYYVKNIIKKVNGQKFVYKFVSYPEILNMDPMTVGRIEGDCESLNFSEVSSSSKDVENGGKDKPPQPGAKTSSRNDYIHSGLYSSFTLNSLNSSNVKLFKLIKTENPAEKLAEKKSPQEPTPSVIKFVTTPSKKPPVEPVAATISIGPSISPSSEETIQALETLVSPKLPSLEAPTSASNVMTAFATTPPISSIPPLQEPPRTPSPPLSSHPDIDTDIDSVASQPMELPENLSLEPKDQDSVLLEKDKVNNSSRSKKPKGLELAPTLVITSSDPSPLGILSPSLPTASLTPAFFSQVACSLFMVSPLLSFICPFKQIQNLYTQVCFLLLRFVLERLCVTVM
Conditions: protein: recombinant; tags: N-terminal GST; dsDNA, one strand shown. Summed up:
as §1

A further test addresses T4, ETV2 (Homo sapiens, UniProt O00321 1-342).
T4 sequence: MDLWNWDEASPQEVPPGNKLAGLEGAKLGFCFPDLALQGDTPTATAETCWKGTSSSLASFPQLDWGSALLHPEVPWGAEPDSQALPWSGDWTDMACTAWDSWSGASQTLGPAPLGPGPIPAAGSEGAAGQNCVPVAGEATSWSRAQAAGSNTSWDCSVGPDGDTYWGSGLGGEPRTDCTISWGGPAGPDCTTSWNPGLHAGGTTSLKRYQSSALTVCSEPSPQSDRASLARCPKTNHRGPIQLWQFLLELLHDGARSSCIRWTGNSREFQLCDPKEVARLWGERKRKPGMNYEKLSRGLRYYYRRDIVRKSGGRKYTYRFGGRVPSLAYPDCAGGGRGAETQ
Conditions: protein: recombinant; tags: N-terminal GST; dsDNA, one strand shown. A digest of the protocol:
as §1

A further test has as its target T5, ELF3 (Homo sapiens, UniProt P78545 1-371).
T5 sequence: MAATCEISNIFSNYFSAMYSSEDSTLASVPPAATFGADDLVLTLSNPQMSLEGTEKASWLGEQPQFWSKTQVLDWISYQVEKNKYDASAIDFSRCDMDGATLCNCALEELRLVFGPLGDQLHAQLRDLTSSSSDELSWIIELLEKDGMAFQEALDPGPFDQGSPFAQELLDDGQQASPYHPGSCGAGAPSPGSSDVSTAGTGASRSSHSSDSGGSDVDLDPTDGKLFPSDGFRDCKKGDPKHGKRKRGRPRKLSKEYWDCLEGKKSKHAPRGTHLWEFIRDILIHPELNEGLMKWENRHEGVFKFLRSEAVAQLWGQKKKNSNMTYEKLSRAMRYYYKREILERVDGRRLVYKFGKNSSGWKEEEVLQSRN
Particulars: protein: recombinant; tags: N-terminal GST; dsDNA, one strand shown. Summed up:
as §1

In another test the target is CRX (Homo sapiens, UniProt O43186 1-299). Particulars: protein: recombinant; tags: N-terminal GST; dsDNA, one strand shown. A digest of the protocol:
as §1

The next test deals with ETV1 (Homo sapiens, UniProt P50549 1-477). Particulars: protein: recombinant; tags: N-terminal GST; dsDNA, one strand shown. Summed up:
as §1

In the next test the target is T6, ERF (Homo sapiens, UniProt P50548 1-548).
T6 sequence: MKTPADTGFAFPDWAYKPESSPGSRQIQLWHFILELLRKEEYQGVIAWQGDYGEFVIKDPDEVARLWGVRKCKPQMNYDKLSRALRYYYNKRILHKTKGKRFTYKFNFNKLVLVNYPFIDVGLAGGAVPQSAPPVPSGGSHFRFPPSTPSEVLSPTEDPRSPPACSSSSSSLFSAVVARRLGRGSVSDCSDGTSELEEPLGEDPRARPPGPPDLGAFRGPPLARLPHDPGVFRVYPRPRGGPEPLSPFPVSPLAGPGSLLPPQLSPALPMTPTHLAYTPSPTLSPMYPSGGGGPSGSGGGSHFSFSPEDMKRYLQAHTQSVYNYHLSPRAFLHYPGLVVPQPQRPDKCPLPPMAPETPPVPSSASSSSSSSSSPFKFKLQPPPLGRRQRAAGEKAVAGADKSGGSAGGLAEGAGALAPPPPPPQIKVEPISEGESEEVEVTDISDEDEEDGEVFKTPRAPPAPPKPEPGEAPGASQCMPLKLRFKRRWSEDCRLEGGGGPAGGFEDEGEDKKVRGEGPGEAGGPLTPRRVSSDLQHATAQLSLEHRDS
Particulars: protein: recombinant; tags: N-terminal GST; dsDNA, one strand shown. A digest of the protocol: as §1

For another test, the target named is T7, ETV3L (Homo sapiens, UniProt Q6ZN32 1-361).
T7 sequence: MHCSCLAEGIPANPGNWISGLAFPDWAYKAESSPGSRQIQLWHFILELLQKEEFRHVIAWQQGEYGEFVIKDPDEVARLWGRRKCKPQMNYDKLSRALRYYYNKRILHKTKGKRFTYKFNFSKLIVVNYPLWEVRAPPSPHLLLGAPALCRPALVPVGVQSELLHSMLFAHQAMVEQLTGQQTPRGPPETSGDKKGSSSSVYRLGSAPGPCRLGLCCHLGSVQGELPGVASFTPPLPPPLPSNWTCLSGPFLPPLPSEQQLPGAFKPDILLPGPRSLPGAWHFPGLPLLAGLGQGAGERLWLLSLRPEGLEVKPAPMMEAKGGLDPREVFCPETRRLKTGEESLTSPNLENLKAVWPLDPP
Conditions: protein: recombinant; tags: N-terminal GST; dsDNA, one strand shown. A digest of the protocol:
as §1

A further test has as its target T8, ETS2 (Homo sapiens, UniProt P15036 1-469).
T8 sequence: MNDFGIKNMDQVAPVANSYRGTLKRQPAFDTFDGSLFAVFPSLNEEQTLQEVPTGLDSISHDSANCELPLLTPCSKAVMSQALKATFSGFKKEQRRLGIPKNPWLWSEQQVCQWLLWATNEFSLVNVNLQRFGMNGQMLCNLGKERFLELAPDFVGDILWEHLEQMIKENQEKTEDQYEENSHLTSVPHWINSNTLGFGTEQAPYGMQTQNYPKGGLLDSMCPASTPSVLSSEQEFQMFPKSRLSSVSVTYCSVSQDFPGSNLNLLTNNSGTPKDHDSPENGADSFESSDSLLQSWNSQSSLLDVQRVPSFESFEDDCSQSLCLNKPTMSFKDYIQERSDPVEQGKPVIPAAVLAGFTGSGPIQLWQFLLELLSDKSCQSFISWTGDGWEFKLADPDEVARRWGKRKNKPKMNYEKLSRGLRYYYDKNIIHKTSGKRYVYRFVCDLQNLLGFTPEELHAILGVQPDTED
Particulars: protein: recombinant; tags: N-terminal GST; dsDNA, one strand shown. A digest of the protocol:
as §1

For another test, the target named is T9, SPDEF (Homo sapiens, UniProt O95238 1-335).
T9 sequence: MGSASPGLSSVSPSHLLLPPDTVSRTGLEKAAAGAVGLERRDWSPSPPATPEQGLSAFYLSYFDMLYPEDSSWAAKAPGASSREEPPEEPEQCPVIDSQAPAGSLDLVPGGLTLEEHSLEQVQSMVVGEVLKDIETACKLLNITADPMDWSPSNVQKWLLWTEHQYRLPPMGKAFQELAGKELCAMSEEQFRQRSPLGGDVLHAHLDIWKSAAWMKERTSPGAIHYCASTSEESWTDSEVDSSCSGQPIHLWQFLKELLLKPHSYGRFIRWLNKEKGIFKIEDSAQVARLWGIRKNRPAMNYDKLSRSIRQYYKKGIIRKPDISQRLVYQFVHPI
Conditions: protein: recombinant; tags: N-terminal GST; dsDNA, one strand shown. Summed up: as §1

The next test has as its target T10, ETV7 (Homo sapiens, UniProt Q9Y603 1-341).
T10 sequence: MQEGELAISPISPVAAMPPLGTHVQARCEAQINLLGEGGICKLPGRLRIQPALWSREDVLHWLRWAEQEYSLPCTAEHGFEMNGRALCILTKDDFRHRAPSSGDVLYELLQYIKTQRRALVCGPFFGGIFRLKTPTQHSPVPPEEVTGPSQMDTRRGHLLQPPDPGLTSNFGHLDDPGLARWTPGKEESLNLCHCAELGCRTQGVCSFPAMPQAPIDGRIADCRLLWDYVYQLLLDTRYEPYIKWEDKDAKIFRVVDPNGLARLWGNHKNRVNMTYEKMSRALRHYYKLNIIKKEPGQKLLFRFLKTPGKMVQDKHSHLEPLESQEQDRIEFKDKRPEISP
Particulars: protein: recombinant; tags: N-terminal GST; dsDNA, one strand shown. Summed up: as §1

The target in a further test is T11, ELF5 (Homo sapiens, UniProt Q9UKW6-2 1-255).
T11 sequence: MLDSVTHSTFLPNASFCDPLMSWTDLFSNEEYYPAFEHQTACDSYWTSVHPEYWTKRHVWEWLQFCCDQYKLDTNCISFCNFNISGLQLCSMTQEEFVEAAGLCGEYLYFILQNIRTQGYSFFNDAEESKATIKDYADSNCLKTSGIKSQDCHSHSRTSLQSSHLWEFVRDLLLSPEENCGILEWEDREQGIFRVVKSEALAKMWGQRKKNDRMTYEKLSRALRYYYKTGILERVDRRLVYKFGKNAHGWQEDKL
Conditions: protein: recombinant; tags: N-terminal GST; dsDNA, one strand shown. A digest of the protocol:
as §1

The target in the next test is T12, ETV3 (Homo sapiens, UniProt P41162-2 1-143).
T12 sequence: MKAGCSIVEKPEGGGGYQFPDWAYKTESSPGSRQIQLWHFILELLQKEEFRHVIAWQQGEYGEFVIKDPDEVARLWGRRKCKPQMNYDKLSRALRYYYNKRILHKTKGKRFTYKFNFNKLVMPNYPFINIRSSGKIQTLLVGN
Particulars: protein: recombinant; tags: N-terminal GST; dsDNA, one strand shown. Summed up: as §1

The next test addresses ETV6 (Homo sapiens, UniProt P41212 1-452). Conditions: protein: recombinant; tags: N-terminal GST; dsDNA, one strand shown. Summed up:
as §1

Chain of ETV1 (P50549 whole entry): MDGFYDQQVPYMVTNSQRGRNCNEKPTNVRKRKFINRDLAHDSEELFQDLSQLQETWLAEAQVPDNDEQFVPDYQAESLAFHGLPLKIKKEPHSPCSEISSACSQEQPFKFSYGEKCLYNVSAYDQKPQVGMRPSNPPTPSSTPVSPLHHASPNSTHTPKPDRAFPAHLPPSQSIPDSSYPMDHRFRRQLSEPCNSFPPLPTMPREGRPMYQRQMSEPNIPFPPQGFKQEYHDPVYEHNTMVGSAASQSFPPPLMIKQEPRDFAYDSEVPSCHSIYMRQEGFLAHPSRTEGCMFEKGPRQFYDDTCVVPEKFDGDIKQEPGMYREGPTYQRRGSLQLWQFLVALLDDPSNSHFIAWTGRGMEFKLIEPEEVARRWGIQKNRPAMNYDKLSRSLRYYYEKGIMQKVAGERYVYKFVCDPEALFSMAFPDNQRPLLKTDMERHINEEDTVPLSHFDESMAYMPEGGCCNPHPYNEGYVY
Chain of ELF4 (Q99607 whole entry): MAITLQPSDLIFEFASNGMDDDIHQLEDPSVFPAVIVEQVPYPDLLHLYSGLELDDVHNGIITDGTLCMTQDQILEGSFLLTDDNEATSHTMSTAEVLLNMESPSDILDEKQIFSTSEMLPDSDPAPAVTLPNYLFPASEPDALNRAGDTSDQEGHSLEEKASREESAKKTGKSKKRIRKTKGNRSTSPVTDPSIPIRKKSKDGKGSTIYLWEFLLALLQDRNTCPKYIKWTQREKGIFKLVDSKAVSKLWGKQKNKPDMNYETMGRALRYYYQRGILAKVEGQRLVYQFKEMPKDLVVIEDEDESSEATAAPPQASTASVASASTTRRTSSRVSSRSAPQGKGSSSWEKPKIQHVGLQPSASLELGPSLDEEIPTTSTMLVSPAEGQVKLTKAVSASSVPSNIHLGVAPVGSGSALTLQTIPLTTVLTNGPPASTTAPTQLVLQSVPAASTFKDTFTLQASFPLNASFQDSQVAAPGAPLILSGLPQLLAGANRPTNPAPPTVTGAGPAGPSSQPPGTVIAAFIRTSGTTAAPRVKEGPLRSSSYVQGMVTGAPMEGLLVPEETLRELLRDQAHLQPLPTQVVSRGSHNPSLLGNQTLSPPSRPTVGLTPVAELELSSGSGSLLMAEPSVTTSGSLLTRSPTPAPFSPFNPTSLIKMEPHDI
Chain of CRX (O43186 whole entry): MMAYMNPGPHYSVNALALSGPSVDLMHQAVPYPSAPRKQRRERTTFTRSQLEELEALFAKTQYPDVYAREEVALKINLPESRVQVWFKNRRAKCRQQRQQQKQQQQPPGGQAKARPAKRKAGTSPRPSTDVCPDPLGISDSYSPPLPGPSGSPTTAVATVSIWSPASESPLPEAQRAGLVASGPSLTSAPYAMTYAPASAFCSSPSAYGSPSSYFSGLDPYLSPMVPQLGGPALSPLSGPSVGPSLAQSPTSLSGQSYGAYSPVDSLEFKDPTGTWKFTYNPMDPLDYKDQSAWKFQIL
Chain of ETV6 (P41212 whole entry): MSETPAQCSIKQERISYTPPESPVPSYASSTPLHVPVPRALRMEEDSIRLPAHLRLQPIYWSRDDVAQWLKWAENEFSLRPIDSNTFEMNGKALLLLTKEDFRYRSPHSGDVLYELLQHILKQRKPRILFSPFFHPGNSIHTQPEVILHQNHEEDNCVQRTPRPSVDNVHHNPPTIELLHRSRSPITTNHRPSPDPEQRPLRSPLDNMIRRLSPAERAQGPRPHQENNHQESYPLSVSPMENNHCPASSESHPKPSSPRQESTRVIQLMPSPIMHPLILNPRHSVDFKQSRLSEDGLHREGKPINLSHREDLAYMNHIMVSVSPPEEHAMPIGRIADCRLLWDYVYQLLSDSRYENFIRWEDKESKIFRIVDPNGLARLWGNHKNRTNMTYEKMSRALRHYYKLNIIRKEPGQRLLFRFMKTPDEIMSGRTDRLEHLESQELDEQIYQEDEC
Chain of ETV5 (P41161 whole entry): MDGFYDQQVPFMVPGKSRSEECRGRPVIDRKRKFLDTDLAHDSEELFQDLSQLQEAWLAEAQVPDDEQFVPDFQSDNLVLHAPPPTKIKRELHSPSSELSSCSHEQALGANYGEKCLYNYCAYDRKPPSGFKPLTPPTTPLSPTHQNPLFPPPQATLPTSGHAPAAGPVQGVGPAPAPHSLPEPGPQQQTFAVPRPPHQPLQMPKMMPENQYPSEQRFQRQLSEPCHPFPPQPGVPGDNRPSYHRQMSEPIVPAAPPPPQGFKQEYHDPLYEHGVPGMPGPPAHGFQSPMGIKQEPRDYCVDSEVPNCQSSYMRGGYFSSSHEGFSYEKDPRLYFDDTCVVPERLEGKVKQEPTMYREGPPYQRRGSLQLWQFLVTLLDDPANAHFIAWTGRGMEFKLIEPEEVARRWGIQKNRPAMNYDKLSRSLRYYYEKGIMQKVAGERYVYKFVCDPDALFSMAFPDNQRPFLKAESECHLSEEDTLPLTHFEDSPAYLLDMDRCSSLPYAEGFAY

With TCAAAA, the binding signal was 1.13 fold enrichment (6-mer frequency, TF over GST control) in the test with FEV; 1.17 fold enrichment (6-mer frequency, TF over GST control) with ETV5; 1.19 fold enrichment (6-mer frequency, TF over GST control) with HSF1; 1.24 fold enrichment (6-mer frequency, TF over GST control) with SPIC; 1.22 fold enrichment (6-mer frequency, TF over GST control) with ELF4; 1.25 fold enrichment (6-mer frequency, TF over GST control) with ELK4. The binding signal with ETV2 was 1.23 fold enrichment (6-mer frequency, TF over GST control); with ELF3, 1.39 fold enrichment (6-mer frequency, TF over GST control); with CRX, 1.28 fold enrichment (6-mer frequency, TF over GST control); in the test with ETV1 it was 1.23 fold enrichment (6-mer frequency, TF over GST control); with ERF, 1.12 fold enrichment (6-mer frequency, TF over GST control); in the test with ETV3L it was 1.18 fold enrichment (6-mer frequency, TF over GST control). Moreover, the binding signal with ETS2 is 1.15 fold enrichment (6-mer frequency, TF over GST control); in the test with SPDEF, 1.06 fold enrichment (6-mer frequency, TF over GST control); in the test with ETV7, 1.22 fold enrichment (6-mer frequency, TF over GST control); with ELF5, 1.11 fold enrichment (6-mer frequency, TF over GST control); with ETV3, 1.15 fold enrichment (6-mer frequency, TF over GST control); in the test with ETV6 it was 1.24 fold enrichment (6-mer frequency, TF over GST control).
